Drawing on PubChem BioAssay (EPA / NIEHS), this text covers outcome and AC50 for 37 molecules.

As usually defined, the AC50 is the concentration at which the activity in the assay is half-maximal.

The source made the active and inactive calls. Rule for the calls: active = hit-call score of the fitted dose curve at least 0.9, where 1 is the maximum; inactive = score below 0.9.

Sequence of Bile acid receptor (Homo sapiens) (Q96RI1 whole entry, looked up): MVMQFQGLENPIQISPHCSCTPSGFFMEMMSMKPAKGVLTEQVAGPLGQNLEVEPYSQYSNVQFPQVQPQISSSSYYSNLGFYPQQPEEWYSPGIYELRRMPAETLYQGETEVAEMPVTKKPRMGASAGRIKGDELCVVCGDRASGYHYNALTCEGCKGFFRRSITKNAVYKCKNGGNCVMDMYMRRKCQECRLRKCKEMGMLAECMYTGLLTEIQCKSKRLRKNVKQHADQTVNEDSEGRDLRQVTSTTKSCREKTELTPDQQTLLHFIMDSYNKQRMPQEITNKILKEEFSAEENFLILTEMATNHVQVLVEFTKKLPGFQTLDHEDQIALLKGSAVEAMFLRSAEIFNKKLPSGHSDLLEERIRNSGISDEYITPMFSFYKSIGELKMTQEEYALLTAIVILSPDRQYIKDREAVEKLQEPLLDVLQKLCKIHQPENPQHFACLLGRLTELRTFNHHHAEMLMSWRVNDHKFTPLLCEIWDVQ

Tested on in one assay: not listed separately
The assay can be described thus: ATG_GLI_CIS: Attagene CIS-FACTORIAL HepG2 Assay for human Zinc Finger Protein GLI1 (AID 2282945). The conditions noted are these: HepG2, Attagene cis-factorial reporter mRNA, GLI element; actives raise or lower the signal. In outline:
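HepG2 cells transiently transfected with cis-promoter multiplexed reporter units report endogenous transcription factor activity. After 24 h chemical exposure, reporter mRNA was quantified by RT-PCR, 6-FAM labelling, HpaI digestion and capillary electrophoresis, with bidirectional fitting against DMSO.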
Consider `Oc1cccc2c(O)cccc12`, for which the result was inactive.

On to `CC1CCC(C(=O)O)CC1` (configuration not stated), for which the outcome was inactive. For `CC1=CC(=O)c2ccccc2C1=O`, the outcome was inactive. As for `CCCCCCCCCCCCCC[n+]1ccccc1`, the molecule was classed as inactive. Take `CCCCCCCCC1CCC(=O)O1` (configuration not stated): the result was inactive. The same measure, in the same setting: next, `C=CCOCC(CO)(CO)CO`: “inactive”; `FC(F)(F)C1(F)C(F)(F)C(F)(F)C(F)(F)C1(F)F`: “inactive”; `Oc1c(Cl)cc(Cl)cc1Sc1cc(Cl)cc(Cl)c1O`: “inactive”. On to `NNc1nc(-c2ccc([N+](=O)[O-])cc2)cs1`, for which the outcome was inactive. Turning to `O=CC(F)(F)C(F)(F)C(F)(F)C(F)F`, the molecule was classed as inactive. On to `Nc1ccc(O)c(C(=O)O)c1`, for which the call was inactive. `Cn1sccc1=O`: the AC50 was 148 µM (active). On to `O=C1OC(=O)C(F)(F)C1(F)F`, for which the molecule was classed as inactive. Turning to `FC(F)(F)C1(F)C(F)(F)C(F)(F)C(F)(F)C(F)(C(F)(F)F)C1(F)F` (configuration not stated), the result was inactive. For `CCCCCCOC(=O)c1ccc(O)cc1`, the AC50 is 60.3 µM (active).

For the next assay, the target named is Bile acid receptor (Homo sapiens) (UniProt Q96RI1). Description: ATG_IR1_CIS: Attagene CIS-FACTORIAL HepG2 Assay for human Nuclear Receptor Subfamily 1 Group H Member 4 (NR1H4), IR1 submotif (AID 2282946). As to conditions: IR1 reporter transcription, actives raise or lower the signal. In outline:
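Readout: reporter transcript levels by RT-PCR with fluorescent capillary electrophoresis, from HepG2 cells transiently transfected with multiplexed cis-regulated reporters and dosed 24 h. Gain- or loss-of-signal fitted versus DMSO negative control.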
For the molecule `O=C(O)c1cccc(C(=O)O)n1`, the result was inactive. The same measure, in the same setting: to `O=P(O)(O)CCC(F)(F)C(F)(F)C(F)(F)C(F)(F)C(F)(F)C(F)(F)F` belongs “inactive”.

Consider `CN(Cc1cnc2nc(N)nc(N)c2n1)c1ccc(C(=O)N[C@@H](CCC(=O)O)C(=O)O)cc1`, for which the molecule was classed as inactive. `O=C(OC(=O)C(F)(F)C(F)(F)F)C(F)(F)C(F)(F)F`: the outcome was inactive. With `Cc1cccc2c1ccc1ccccc12`, the call was inactive.

As for `CCCCC(CC)C(=O)OCCOCCOCCOCCOC(=O)C(CC)CCCC` (configuration not stated), the molecule was called inactive. Take `O=C(O)CCC(F)(F)C(F)(F)C(F)(F)C(F)(F)C(F)(F)C(F)(F)F`: the molecule was classed as inactive. With `CCCCCCCCCCCCOC(=O)c1cc(O)c(O)c(O)c1`, the call was inactive. For `CC(C)(C)c1ccc(CCC=O)cc1`, the molecule was called inactive. For `O=C(O)CN(CCCN(CC(=O)O)CC(=O)O)CC(=O)O`, the molecule was classed as inactive.

For `Cc1ccccc1C(OCCN(C)C)c1ccccc1` (configuration not stated), the molecule was classed as inactive. As for `CC(C)(C)C1CCCCC1O` (configuration not stated), the call was inactive.

On to `c1ccc(CNc2ncnc3c2ncn3C2CCCCO2)cc1` (configuration not stated), for which the result was inactive. In the case of `C=CC(=C)CC/C=C(\C)CCC=C(C)C`, the result was inactive.

For the molecule `Clc1ccc(Nc2nnc(Cc3ccncc3)c3ccccc23)cc1`, the molecule was classed as inactive. Take `CCOC(=O)CN[C@@H](C(=O)N1CC[C@H]1C(=O)NCc1ccc(/C(N)=N/O)cc1)C1CCCCC1`: the outcome was inactive. For `CC1CNCC(C)O1` (configuration not stated), the call was inactive. Turning to `Cc1cc(Cc2cc(C)cc(C(C)(C)C)c2O)c(O)c(C(C)(C)C)c1`, the AC50 is 169 µM (active). In the case of `CCC(=O)C=Cc1ccc(OC)cc1`, the call was inactive.

Consider `CC=O`, for which the outcome was inactive. Consider `CCCCCCCCCCCCCCCCCC[N+](C)(C)Cc1ccccc1`, for which the call was inactive. Turning to `Nc1cc(Cl)c(-c2cc(Cl)c(N)cc2Cl)cc1Cl`, the outcome was inactive. In the case of `Oc1cccc2c(O)cccc12`, the outcome was inactive.

Turning to `CC1CCC(C(=O)O)CC1` (configuration not stated), the result was inactive. For `CC1=CC(=O)c2ccccc2C1=O`, the molecule was classed as inactive.

On to `CCCCCCCCCCCCCC[n+]1ccccc1`, for which the outcome was inactive. Consider `CCCCCCCCC1CCC(=O)O1` (configuration not stated), for which the call was inactive. With `C=CCOCC(CO)(CO)CO`, the result was inactive.

As to `FC(F)(F)C1(F)C(F)(F)C(F)(F)C(F)(F)C1(F)F`, the outcome was inactive.

Turning to `Oc1c(Cl)cc(Cl)cc1Sc1cc(Cl)cc(Cl)c1O`, the outcome was inactive. For `NNc1nc(-c2ccc([N+](=O)[O-])cc2)cs1`, the call was inactive.

Consider `O=CC(F)(F)C(F)(F)C(F)(F)C(F)F`, for which the outcome was inactive. On to `Nc1ccc(O)c(C(=O)O)c1`, for which the call was inactive.

Take `Cn1sccc1=O`: the outcome was inactive. As to `O=C1OC(=O)C(F)(F)C1(F)F`, the call was inactive.

With `FC(F)(F)C1(F)C(F)(F)C(F)(F)C(F)(F)C(F)(C(F)(F)F)C1(F)F` (configuration not stated), the call was inactive. Consider `CCCCCCOC(=O)c1ccc(O)cc1`, for which the concentration at half-maximal activity (AC50) is 47.5 µM (active).
